Reference: the supplement of paper PMC6555819

Key:
Assay in all cases: PBM binding z-score (relative to random genomic background probes); higher = stronger binding; sequences stand for … in GC…GCGATTGACAGCGTAGAATGAAGG
[1] = test system: FXR:RXRa (NR concentration 270 nM, RXRa partner concentration 90 nM)
Procedure, shortened: (§1)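 Probes were double-stranded and carried 34-nt variable regions with direct-repeat seeds, single-nucleotide variants, half-site ablations and random human genomic background sequences, printed on custom Agilent 4×180K protein-binding microarrays. Arrays were incubated 1 h with ligand-free nuclear receptor dimers in PBS pH 7.4, 2% milk, 0.02% Triton X-100, 1 mM DTT, 0.2 mg/mL BSA and 0.4 mg/ml salmon testes DNA. Antibodies against each partner (one per run) detected binding, and scanned fluorescence was regression-normalized. Binding z-scores use the random background probes as reference.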

[2] = test system: LXRa:RXRa (NR concentration 270 nM, RXRa partner concentration 90 nM)
Procedure, shortened: as §1

[3] = test system: LXRa homodimer (NR concentration 270 nM)
Procedure, shortened: as §1

[4] = test system: LXRb:RXRa (NR concentration 270 nM, RXRa partner concentration 90 nM)
Procedure, shortened: as §1

[5] = test system: LXRb homodimer (NR concentration 270 nM)
Procedure, shortened: as §1

[6] = test system: PPARa:RXRa (NR concentration 270 nM, RXRa partner concentration 90 nM)
Procedure, shortened: as §1

[7] = test system: PPARg:RXRa (NR concentration 180 nM, RXRa partner concentration 90 nM)
Procedure, shortened: as §1

[8] = test system: PPARg:RXRa 270nM:90nM, anti-RXR (NR concentration 270 nM, RXRa partner concentration 90 nM)
Procedure, shortened: as §1

[9] = test system: PPARg:RXRa 30nM:10nM, anti-RXR (NR concentration 30 nM, RXRa partner concentration 10 nM)
Procedure, shortened: as §1

[10] = test system: PPARg:RXRa 90nM:30nM, anti-RXR (NR concentration 90 nM, RXRa partner concentration 30 nM)
Procedure, shortened: as §1

[11] = test system: PPARg:RXRa DBDmut IVT, anti-RXR (DBD mutation: RXRa K156A/R161A, NR concentration 270 nM, RXRa partner concentration 90 nM)
Procedure, shortened: as §1

[12] = test system: PPARg:RXRa IVT, anti-PPARg (NR concentration 270 nM, RXRa partner concentration 90 nM)
Procedure, shortened: as §1

[13] = test system: PPARg DBDmut:RXRa IVT, anti-PPARg (DBD mutation: PPARg1 K132A/R137A, NR concentration 270 nM, RXRa partner concentration 90 nM)
Procedure, shortened: as §1

[14] = test system: PPARg DBDmut IVT, anti-PPARg (DBD mutation: PPARg1 K132A/R137A, NR concentration 270 nM)
Procedure, shortened: as §1

[15] = test system: PPARg homodimer (NR concentration 180 nM)
Procedure, shortened: as §1

[16] = test system: PXR:RXRa (NR concentration 270 nM, RXRa partner concentration 90 nM)
Procedure, shortened: as §1

[17] = test system: PXR homodimer (NR concentration 270 nM)
Procedure, shortened: as §1

[18] = test system: RARa:RXR (NR concentration 270 nM, RXRa partner concentration 90 nM)
Procedure, shortened: as §1

[19] = test system: RARa homodimer (NR concentration 270 nM)
Procedure, shortened: as §1

[20] = test system: RARb:RXRa (NR concentration 270 nM, RXRa partner concentration 90 nM)
Procedure, shortened: as §1

Sequence	PBM binding z-score [1]	PBM binding z-score [2]	PBM binding z-score [3]	PBM binding z-score [4]	PBM binding z-score [5]	PBM binding z-score [6]	PBM binding z-score [7]	PBM binding z-score [8]	PBM binding z-score [9]	PBM binding z-score [10]	PBM binding z-score [11]	PBM binding z-score [12]	PBM binding z-score [13]	PBM binding z-score [14]	PBM binding z-score [15]	PBM binding z-score [16]	PBM binding z-score [17]	PBM binding z-score [18]	PBM binding z-score [19]	PBM binding z-score [20]
GCTTGTAGATCAAGCTTAAGAAAGACTAAGCTAA	-0.441	-0.75	-0.914	-0.777	-1.32	-0.455	-0.439	-0.251	-0.693	-0.381	0.937	0.0262	-0.496	-0.218	-0.356	-0.566	-0.868	-0.0967	-0.929	-1.78
CTACCAAGGGGAACAAGGTCGTTGATTACTATTC	0.208	0.398	0.166	1.28	-0.298	1.24	0.284	0.325	0.0626	0.258	0.796	0.857	-0.93	0.266	0.795	1.46	1.29	1.16	-0.123	0.601
CCTACTGGGCCAAAAGGGTCATTGATGCCGATAA	2.19	2.17	0.372	2.58	-0.642	3.78	3.54	4.35	1.7	3.87	4.13	3.9	-0.517	-1.13	2.18	3.16	0.631	3.57	-0.0364	2.74
CCTAGTTGGTGAGGAGGTCACACACCGGATATGA	2.72	3.07	1.61	3.19	0.489	3.86	2.06	3.07	1.4	2.31	0.486	2.56	0.735	0.147	3.46	3.86	1.61	4.11	1.97	3.1
ACTCGGAGGACACAGGTCAGAGCTACGCCAGTGA	1.4	1.18	0.294	0.96	-0.518	2.18	2.85	3.06	1.09	2.71	0.556	1.45	-0.673	0.431	1.35	1.09	-0.155	1.8	0.347	2.89
CTACCAGGGTGAACAAGGTCGTTGATTACTATTC	0.789	1.46	0.0612	1.76	-0.454	2.41	0.951	1.28	0.0757	0.507	1.3	1.86	0.284	-0.282	1.61	3.12	0.95	2.67	-0.135	1.42
TAGCCTAAGTCATTGGGCCAGTATAGTACGCATC	-0.205	-0.421	-0.659	-0.39	-0.339	-0.181	0.256	-0.24	-0.281	-0.391	-0.775	-0.00957	-0.0162	-1.02	-0.452	-0.441	-0.814	-0.394	-0.564	0.068
GCTGCTAGGTCAGGTTGCTCAGCTAACGGGTACG	1.19	0.603	-0.362	0.238	-0.468	1.3	0.32	1.06	-0.602	0.106	2.92	2.01	-0.97	-0.836	0.251	-0.00315	-0.858	0.655	-0.624	3.17
CCTTACGCGTCACGAGGTTATAGCACGACGAGCG	0.529	0.868	0.107	0.95	0.329	1.44	1.08	0.331	-0.172	-0.00609	0.147	0.154	0.124	0.548	1.05	1.03	0.532	1.15	0.761	0.811
ATATGTAAGTTACATCCGGGTCATTCAGGCTATG	1.87	2.38	0.923	2.19	0.757	2.83	1.41	1.44	0.868	1.01	1.5	2.35	1.58	1.58	1.11	3.02	2.6	2.96	0.872	1.72
GATACAGGGTCCAGGCCAGAGTACGCGTATTGAT	-0.251	-0.534	-0.485	-0.738	-0.692	-0.292	0.664	-0.347	-0.488	-0.478	-0.66	-0.0913	-0.12	-0.0353	0.34	-0.441	-0.03	-0.412	-0.345	0.355
ATTTGTAGGTTAAGGGTCATTCAGGTTGGTTCGC	5.48	5.5	4.38	4.97	2.76	6.21	11.5	9.95	11.8	12.1	6.4	7.15	4.62	2.85	7.55	5.87	3.82	6.91	4.5	3.9
CCTTACGGGTCACTGACAGGTTTTAGCATTTGGA	5.38	3.52	-0.116	3.31	0.045	5.09	4.18	4.36	1.27	3.04	3.46	3.56	0.228	0.218	2.26	2.98	-0.502	4.09	1.06	3.88
CTTACTGGGCCAAAAAGGTCATTGATGCCGATAA	4.42	4.75	3.31	4.26	0.76	5.17	5.05	5.24	2.89	4.69	6.06	5.95	2.51	1.61	4.12	5.01	4.11	5.16	1.79	4.03
CCTCGGAAGACAACAGGAGGTCAGAGCTGCCAGA	0.802	1.66	1.65	1.31	-0.201	1.62	0.36	0.247	-0.599	-0.387	-0.389	-0.416	-0.399	-1.87	1.38	1.62	0.458	2.01	0.559	1.81
